Results filed as inconclusive are left out. A number with no mark means an inactive call. The call rests on the fitted dose curve; in most records, active means well fitted activation curve with a large enough effect; inconclusive means small, poorly fitted or top-dose-only effect; inactive means no such curve, though single readings can be large or run the other way.
Target: Cellular tumor antigen p53 (Homo sapiens) (UniProt P04637)
Experiment: Primary qHTS for small molecule compounds that upregulate eGFP-tagged delta133p53alpha (in N-terminal) cells. (AID 2060322);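 further: cells pre-induced with doxycycline then dosed without doxycycline; series mostly up to about 56 µM; 0% = DMSO vehicle and 100% = reference activator; nearly all actives have a fitted effect of over 75% in size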
Details: NCI-H358 eGFP-delta133p53alpha fluorescence, 24 h; activation: stronger effect = higher value
Outline: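 NCI-H358 cells pre-induced 24 h with 10 ng/ml doxycycline for eGFP-delta133p53alpha, plated dox-free and exposed 24 h at 37C to titrated compounds. Fixed, Hoechst-stained; gated GFP peak intensity by laser scanning cytometry, normalized to DMSO (0%) and 57.5 uM 5-azacytidine (100%).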

Cellular tumor antigen p53 (Homo sapiens), sequence (P04637 whole entry, looked up): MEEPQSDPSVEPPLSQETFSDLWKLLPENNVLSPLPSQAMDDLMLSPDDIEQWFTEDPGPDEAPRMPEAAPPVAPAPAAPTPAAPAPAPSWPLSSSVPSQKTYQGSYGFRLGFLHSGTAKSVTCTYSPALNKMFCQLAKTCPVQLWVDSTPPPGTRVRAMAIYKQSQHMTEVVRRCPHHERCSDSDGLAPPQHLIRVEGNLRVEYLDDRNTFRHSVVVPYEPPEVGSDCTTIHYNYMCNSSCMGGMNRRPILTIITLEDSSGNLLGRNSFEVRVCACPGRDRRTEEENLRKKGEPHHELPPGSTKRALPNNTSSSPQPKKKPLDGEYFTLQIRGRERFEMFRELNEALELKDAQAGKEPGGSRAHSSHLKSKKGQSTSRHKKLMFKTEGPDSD

Compound	activation [%]
Nc1ccc(C(=O)Oc2ccccc2)c(O)c1	-3.35
Nc1ccc(C(=O)NCC(=O)O)cc1	-8.47
Cc1c(C(N)=O)cc([N+](=O)[O-])cc1[N+](=O)[O-]	-8.37
COc1ccc(-c2cc(=O)c3c(O)cc(O[C@@H]4O[C@H](CO[C@@H]5O[C@@H](C)[C@H](O)[C@@H](O)[C@@H]5O)[C@@H](O)[C@H](O)[C@@H]4O)cc3o2)cc1O	-19
COc1cc(NS(=O)(=O)c2ccc(N)cc2)ncn1	-5.86
COC(=O)C1=C(C)NC(C)=C(C(=O)OCC(C)=O)C1c1ccccc1[N+](=O)[O-] (centres undefined)	1.69
CC(=O)N(CC(O)CO)c1c(I)c(C(=O)NCC(O)CO)c(I)c(C(=O)NCC(O)CO)c1I (centres undefined)	-16.7
CCCCOc1cc(C(=O)NCCN(CC)CC)c2ccccc2n1	0
O=C(O)Cn1cnnn1	-6.21
